7 compounds from PubChem BioAssay (EPA / NIEHS) can be followed below.

Results filed as inconclusive are left out. Activity calls are given as the source filed them. Rule for the calls, unless noted: active = hit-call score of the fitted dose curve at least 0.9, where 1 is the maximum; inactive = score below 0.9.

The nature of experiment [1]: ACEA_ER_80hr: ACEA Biosciences xCELLigence Real-Time Cell Analysis on Estrogen Receptor Agonism for Proliferation (AID 2282667; active = hit-call score of the fitted dose curve at least 0.9, where 1 is the maximum). Conditions: T47D proliferation, impedance (xCELLigence), 80 h. In a few lines:
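Real-time impedance growth kinetics of human T-47D breast cells read 80 h after dosing, gain-of-signal fitted relative to DMSO. Compounds: 1:4 serial series, top final concentration 100 uM, n = 2.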

A short description of experiment [2]: ATG_CRE_CIS: Attagene CIS-FACTORIAL HepG2 Assay for human cAMP Responsive Element (CRE) binding protein 3 (AID 2282926). Conditions: HepG2 CRE cis-reporter, Attagene multiplexed mRNA; actives raise or lower the signal. In outline:
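Multiplexed transcription-unit reporters transfected into HepG2; 24 h dosing; RT-PCR/capillary electrophoresis fluorescence read-out; bidirectional fit vs DMSO.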

Experiment [3] has as its target CCAAT/enhancer-binding protein beta (Homo sapiens) (UniProt P17676). Kind of experiment: ATG_C_EBP_CIS: Attagene CIS-FACTORIAL HepG2 Assay for human CCAAT/Enhancer Binding Protein (C/EBP) beta (AID 2282927). Conditions: HepG2 Attagene cis-factorial transcription factor reporter; actives raise or lower the signal. In a few lines: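 Endogenous C/EBPb-driven reporter transcripts measured in transfected human HepG2 cells at 24 h via RT-PCR and capillary electrophoresis of labelled fragments. Activity fitted in both directions relative to DMSO baseline.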

Experiment [4] is described as follows: ATG_CMV_CIS: Attagene CIS-FACTORIAL HepG2 Assay for human CMV (Internal Marker) (AID 2282928).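 Note: endpoint acts as a background internal control marker rather than a target.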 Conditions: HepG2 CMV promoter reporter, transcription factor profiling; actives raise or lower the signal. In outline:
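Cell system: HepG2, transiently transfected multiple reporter units under cis promoters. Exposure: 24 h. Detection: RT-PCR, FAM labeling, HpaI digestion, capillary electrophoresis. Analysis: bidirectional, DMSO baseline.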

A short description of experiment [5]: ATG_DR4_LXR_CIS: Attagene CIS-FACTORIAL HepG2 Assay for human Liver X Receptor (LXR), DR4 submotif (AID 2282929). Conditions: HepG2 Attagene DR4 cis-reporter, mRNA transcription; actives raise or lower the signal. In a few lines:
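The endpoint is DR4-element-driven reporter transcripts after 24 h chemical exposure of transfected HepG2 cells. These were measured via RT-PCR and capillary electrophoresis, and gain or loss of signal was fitted relative to DMSO controls.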

Experiment [6] addresses Aryl hydrocarbon receptor (Homo sapiens) (UniProt P35869). Kind of experiment: ATG_Ahr_CIS: Attagene CIS-FACTORIAL HepG2 Assay for human Aryl Hydrocarbon Receptor (Ahr) (AID 2282930). Conditions: HepG2 AhR cis-factorial reporter transcription; actives raise or lower the signal. In a few lines:
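Reporter mRNA levels, quantified by RT-PCR and fluorescent capillary electrophoresis, reflect endogenous AhR transcriptional activity in HepG2 cells carrying transfected cis-promoter reporter constructs. Readout at 24 h post-dose; gain or loss fitted against DMSO baseline.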

Experiment [7] can be described thus: ATG_AP_1_CIS: Attagene CIS-FACTORIAL HepG2 Assay for human Activator Protein 1 (AP-1) (AID 2282931). Conditions: HepG2 Attagene cis-factorial AP-1 reporter mRNA; actives raise or lower the signal. In a few lines:
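Readout is reporter transcript level from endogenous transcription factor activity, quantified by RT-PCR with fluorescent primer extension and capillary electrophoresis. Transiently transfected HepG2 cells, 24 h exposure. Curves fitted both directions versus DMSO.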

Experiment [8] in a line: ATG_AP_2_CIS: Attagene CIS-FACTORIAL HepG2 Assay for human Activator Protein 2 (AP-2) (AID 2282932). Conditions: HepG2 AP-2 cis-reporter, Attagene transcription factor profiling; actives raise or lower the signal. In a few lines: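 Step one: transient transfection of HepG2 with reporter transcription units. Step two: 24 h chemical exposure. Step three: RNA extraction, RT-PCR, labelled fragment analysis by capillary electrophoresis; DMSO serves as baseline.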

Experiment [9] in a line: ATG_BRE_CIS: Attagene CIS-FACTORIAL HepG2 Assay for human Bone Morphogenetic Protein (BMP) Response Element (BRE) (AID 2282933). Conditions: HepG2 BMP response element reporter, Attagene transcription factor profiling; actives raise or lower the signal. In a few lines:
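Endogenous transcription factor activity read in transiently transfected HepG2 cells after 24 h chemical exposure. Bidirectional curve fitting against DMSO; readout is reporter transcript level by RT-PCR with capillary electrophoresis of labelled products.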

The target in experiment [10] is Retinoic acid receptor alpha (Homo sapiens) (UniProt P10276). Description: ATG_DR5_RAR_CIS: Attagene CIS-FACTORIAL HepG2 Assay for human Retinoic Acid Receptor Alpha (RARE), DR5 submotif (AID 2282934). Conditions: HepG2 Attagene cis-factorial RARE DR5 reporter, mRNA; actives raise or lower the signal. In a few lines:
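Reporter transcripts from a DR5-regulated unit, measured via RT-PCR plus capillary electrophoresis, reflect endogenous RAR activity in transiently transfected human HepG2 liver cells. Exposure lasted 24 h; gain or loss of signal scored against DMSO.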

For experiment [11], the target named is Transcription factor E2F1 (Homo sapiens) (UniProt Q01094). Kind of experiment: ATG_E2F_CIS: Attagene CIS-FACTORIAL HepG2 Assay for human E2F Transcription Factor 1 (AID 2282935). Conditions: HepG2 Attagene cis-reporter, E2F reporter RNA transcripts; actives raise or lower the signal. In a few lines:
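Total RNA from 24 h-treated, reporter-transfected HepG2 cells undergoes DNase I treatment, oligo(dT) reverse transcription, PCR and 6-FAM primer extension before capillary electrophoresis.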

Experiment [12] in a line: ATG_E_Box_CIS: Attagene CIS-FACTORIAL HepG2 Assay for human Enhancer Box (E-box) (AID 2282936). Conditions: HepG2 E-box cis-reporter transcription, actives raise or lower the signal. In outline: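 DMSO served as negative control and baseline for bidirectional fitting. Human hepatoma HepG2 cells, transiently transfected with cis-reporter constructs, were dosed 24 h; reporter mRNA read by RT-PCR and capillary electrophoresis.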

The nature of experiment [13]: ATG_M_61_CIS: Attagene CIS-FACTORIAL HepG2 Assay for M61 Transcription Factor (Internal Marker) (AID 2282937). Conditions: HepG2 Attagene CIS-FACTORIAL M61 internal marker reporter; actives raise or lower the signal. In a few lines: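 Readout is reporter mRNA by RT-PCR, fluorescent primer extension and capillary electrophoresis, with gain or loss fitted relative to DMSO. Transfected HepG2 cells carrying endogenous-TF-driven cis reporters were exposed to chemicals for 24 hours.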

A short description of experiment [14]: ATG_EGR_CIS: Attagene CIS-FACTORIAL HepG2 Assay for human Early Growth Response 1 (EGR1) (AID 2282938). Conditions: HepG2 Attagene CIS-FACTORIAL EGR reporter mRNA; actives raise or lower the signal. In outline: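 After 24 h compound exposure, RNA from reporter-transfected HepG2 cells was reverse-transcribed, PCR-amplified, fluorescently labelled and resolved by capillary electrophoresis. EGR1 reporter transcript changes, up or down, were fitted against DMSO, reflecting endogenous transcription-factor activity.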

Experiment [15] can be described thus: ATG_M_19_CIS: Attagene CIS-FACTORIAL HepG2 Assay for M19 Transcription Factor (Internal Marker) (AID 2282939). Conditions: HepG2 Attagene CIS-FACTORIAL M19 internal marker reporter; actives raise or lower the signal. In outline:
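Internal marker readout, fitted in both directions against DMSO, from HepG2 cells carrying transfected cis-element reporter constructs; RT-PCR and capillary electrophoresis of reporter mRNA after 24 h exposure.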

Experiment [16] can be described thus: ATG_ERE_CIS: Attagene CIS-FACTORIAL HepG2 Assay for Estrogen Response Element (ERE) (AID 2282940). Conditions: HepG2 ERE cis-reporter, Attagene RNA transcript; actives raise or lower the signal. In outline: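 After 24 h compound treatment, RNA from transfected HepG2 cells was reverse-transcribed, reporter cDNA PCR-amplified, FAM-labelled, HpaI-cut and resolved by capillary electrophoresis. ERE-driven cis reporter transcripts reflect endogenous factors; gain or loss scored against DMSO.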

Experiment [17] can be described thus: ATG_Ets_CIS: Attagene CIS-FACTORIAL HepG2 Assay for human Erythroblast Transformation Specific (ETS) (AID 2282941). Conditions: HepG2 ETS cis-reporter transcription, actives raise or lower the signal. In a few lines:
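After transient cis-reporter transfection, HepG2 cells receive test chemical for 24 h. Reporter mRNA levels, measured by RT-PCR and capillary electrophoresis fluorescence, are analysed bidirectionally relative to the DMSO baseline.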

The target of experiment [18] is Hepatocyte nuclear factor 3-beta (Homo sapiens) (UniProt Q9Y261). Description: ATG_FoxA2_CIS: Attagene CIS-FACTORIAL HepG2 Assay for human Forkhead box A2 (FOXA2) (AID 2282942). Conditions: HepG2 cis-reporter transcription factor activity, 24 h; actives raise or lower the signal. In a few lines: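 Endogenous transcription factor activity is captured via cis-element-driven reporter transcripts in transfected HepG2. Total RNA taken at 24 h post-dosing; labelled RT-PCR products resolved by capillary electrophoresis. Gain or loss fitted versus DMSO.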
Hepatocyte nuclear factor 3-beta (Homo sapiens), sequence (Q9Y261 whole entry, looked up): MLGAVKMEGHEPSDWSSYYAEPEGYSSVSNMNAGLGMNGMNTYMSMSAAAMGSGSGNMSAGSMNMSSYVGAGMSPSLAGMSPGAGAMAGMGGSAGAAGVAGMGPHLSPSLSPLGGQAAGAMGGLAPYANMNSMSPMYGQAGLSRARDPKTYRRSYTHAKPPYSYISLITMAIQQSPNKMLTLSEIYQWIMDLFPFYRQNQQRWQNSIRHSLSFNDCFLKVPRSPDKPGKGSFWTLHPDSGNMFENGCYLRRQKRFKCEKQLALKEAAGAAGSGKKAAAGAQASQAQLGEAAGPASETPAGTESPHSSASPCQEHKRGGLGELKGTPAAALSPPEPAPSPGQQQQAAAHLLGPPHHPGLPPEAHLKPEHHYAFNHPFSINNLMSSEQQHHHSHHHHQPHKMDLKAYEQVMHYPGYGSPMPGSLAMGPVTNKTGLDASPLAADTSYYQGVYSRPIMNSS

Experiment [19] can be described thus: ATG_GATA_CIS: Attagene CIS-FACTORIAL HepG2 Assay for human GATA Binding Protein (AID 2282944). Conditions: HepG2 GATA cis-element reporter, Attagene multiplex mRNA; actives raise or lower the signal. In outline: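 Reporter transcripts from a GATA cis-regulated unit, among multiplexed reporters in transfected HepG2 cells, were measured by RT-PCR with capillary electrophoresis after 24 h dosing. Induction or loss scored relative to DMSO.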

The nature of experiment [20]: ATG_FoxO_CIS: Attagene CIS-FACTORIAL HepG2 Assay for human Forkhead box O (FoxO) (AID 2282943). Conditions: HepG2 Attagene cis-reporter, FoxO element, mRNA; actives raise or lower the signal. In a few lines: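 Endogenous transcription factor activity read from multiplexed cis-promoter reporter transcripts in transiently transfected HepG2, 24 h after dosing. Reporter RNA measured via RT-PCR plus capillary electrophoresis of FAM-labeled products; gain or loss relative to DMSO.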

CCAAT/enhancer-binding protein beta (Homo sapiens), sequence (P17676 whole entry, looked up, the tested form may be a part): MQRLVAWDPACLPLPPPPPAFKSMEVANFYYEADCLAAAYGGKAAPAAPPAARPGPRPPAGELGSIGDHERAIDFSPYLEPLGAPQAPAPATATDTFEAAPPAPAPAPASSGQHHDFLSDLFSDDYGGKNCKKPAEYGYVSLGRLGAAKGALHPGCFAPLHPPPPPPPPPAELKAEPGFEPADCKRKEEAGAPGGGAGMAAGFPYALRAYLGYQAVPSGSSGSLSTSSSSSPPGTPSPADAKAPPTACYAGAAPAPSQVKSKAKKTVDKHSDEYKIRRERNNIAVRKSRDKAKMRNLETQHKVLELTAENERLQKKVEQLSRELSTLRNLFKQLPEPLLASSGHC
Aryl hydrocarbon receptor (Homo sapiens), sequence (P35869 whole entry, looked up): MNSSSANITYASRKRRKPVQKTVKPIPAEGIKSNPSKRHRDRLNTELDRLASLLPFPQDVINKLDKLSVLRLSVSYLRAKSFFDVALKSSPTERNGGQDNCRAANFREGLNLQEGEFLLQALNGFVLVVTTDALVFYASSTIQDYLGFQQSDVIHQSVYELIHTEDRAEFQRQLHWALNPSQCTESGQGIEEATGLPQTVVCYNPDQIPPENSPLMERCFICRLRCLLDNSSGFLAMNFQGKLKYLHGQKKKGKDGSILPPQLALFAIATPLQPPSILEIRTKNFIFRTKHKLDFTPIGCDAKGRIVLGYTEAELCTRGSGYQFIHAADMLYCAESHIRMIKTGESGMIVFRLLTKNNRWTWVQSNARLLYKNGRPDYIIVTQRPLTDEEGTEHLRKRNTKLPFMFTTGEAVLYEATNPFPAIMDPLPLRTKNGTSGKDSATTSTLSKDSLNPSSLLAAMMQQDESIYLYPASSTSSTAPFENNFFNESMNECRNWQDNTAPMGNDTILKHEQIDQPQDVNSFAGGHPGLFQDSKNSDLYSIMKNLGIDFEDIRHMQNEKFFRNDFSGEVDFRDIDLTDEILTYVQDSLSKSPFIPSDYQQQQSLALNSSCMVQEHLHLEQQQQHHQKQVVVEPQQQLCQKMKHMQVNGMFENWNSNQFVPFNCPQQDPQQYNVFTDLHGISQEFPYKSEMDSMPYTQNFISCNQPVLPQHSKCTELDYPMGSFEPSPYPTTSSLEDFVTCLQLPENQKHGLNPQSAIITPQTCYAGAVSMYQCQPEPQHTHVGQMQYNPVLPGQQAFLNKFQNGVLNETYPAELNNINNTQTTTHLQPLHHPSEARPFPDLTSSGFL
Transcription factor E2F1 (Homo sapiens), sequence (Q01094 whole entry, looked up): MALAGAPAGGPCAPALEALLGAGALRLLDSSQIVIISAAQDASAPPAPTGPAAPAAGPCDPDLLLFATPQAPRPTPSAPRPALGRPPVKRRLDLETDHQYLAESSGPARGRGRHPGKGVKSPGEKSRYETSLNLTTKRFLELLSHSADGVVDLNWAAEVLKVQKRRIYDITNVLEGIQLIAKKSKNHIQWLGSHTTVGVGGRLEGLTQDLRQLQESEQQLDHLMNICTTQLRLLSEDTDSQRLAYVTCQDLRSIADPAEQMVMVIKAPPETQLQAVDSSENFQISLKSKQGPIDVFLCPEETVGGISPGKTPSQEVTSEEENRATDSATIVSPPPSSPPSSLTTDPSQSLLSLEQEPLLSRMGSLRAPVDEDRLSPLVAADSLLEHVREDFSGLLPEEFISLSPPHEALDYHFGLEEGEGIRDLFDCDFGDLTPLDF
Retinoic acid receptor alpha (Homo sapiens), sequence (P10276 whole entry, looked up): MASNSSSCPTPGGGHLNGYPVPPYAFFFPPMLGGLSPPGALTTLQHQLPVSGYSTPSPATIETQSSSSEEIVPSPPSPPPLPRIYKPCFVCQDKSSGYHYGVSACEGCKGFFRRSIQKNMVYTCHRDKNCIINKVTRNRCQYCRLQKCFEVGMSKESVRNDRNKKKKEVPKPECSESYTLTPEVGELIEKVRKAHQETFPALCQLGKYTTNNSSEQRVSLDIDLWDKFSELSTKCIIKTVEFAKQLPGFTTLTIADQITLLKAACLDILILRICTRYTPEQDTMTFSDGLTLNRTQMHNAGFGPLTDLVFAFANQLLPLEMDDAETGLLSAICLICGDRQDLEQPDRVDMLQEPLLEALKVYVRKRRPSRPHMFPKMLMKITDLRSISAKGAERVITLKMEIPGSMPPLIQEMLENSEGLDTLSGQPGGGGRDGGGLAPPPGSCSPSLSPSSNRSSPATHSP

As for `O=C(C=Cc1ccccc1)OCCc1ccccc1`, the result in [1], in [2], in experiment [3], in experiment [4], in experiment [6] and in experiment [7] was inactive. For the same compound, the compound was classed as inactive in experiment [8], in [9], in [10], in experiment [11], in [12] and in experiment [13]. The call in [14], in [15], in experiment [17], in experiment [18] and in experiment [19] was inactive. Further, the half-maximal activity concentration (AC50) (usually the concentration at which the activity in the assay is half-maximal) in experiment [5] was 24.8 µM (active); in experiment [16], 32.7 µM (active).
For the compound `CCCCC1C(=O)N(c2ccccc2)N(c2ccccc2)C1=O`, the outcome in experiment [1], in experiment [2], in experiment [3], in experiment [4], in experiment [5] and in experiment [6] was inactive. Also, the compound was called inactive in [7], in [8], in experiment [9], in experiment [10], in experiment [11] and in experiment [12]. Also, the compound was classed as inactive in experiment [13], in experiment [14], in experiment [15], in [16], in [17] and in experiment [18]. In addition, the outcome in experiment [19] was inactive.
For `CC1(C)CCC[C@]2(C)[C@H]3CC(=O)O[C@]3(C)CC[C@@H]12`, the result in experiment [1], in experiment [2], in experiment [3], in experiment [4], in [5] and in experiment [6] was inactive. Further, the compound was called inactive in [7], in experiment [8], in [9], in [10], in [11] and in experiment [12]. The compound was called inactive in experiment [13], in experiment [14], in experiment [15], in [16], in [18] and in experiment [20]. The outcome in experiment [19] was inactive.
With `CC1=CC(C)C(C=O)CC1` (stereo not drawn), the compound was called inactive in experiment [1], in experiment [2], in experiment [3], in experiment [4], in experiment [5] and in experiment [7]. The result in experiment [8], in experiment [9], in [10], in experiment [11], in experiment [12] and in [13] was inactive. In addition, the compound was called inactive in [14], in experiment [15], in experiment [17], in experiment [18], in experiment [20] and in experiment [19]. For the same compound, the AC50 in experiment [6] is 8.87 µM (active).
For `C=C(C)C(=O)OCCCCCCCCCCCC`, the call in experiment [1], in [2], in experiment [3], in experiment [5], in [6] and in experiment [7] was inactive. The compound was classed as inactive in experiment [8], in experiment [9], in experiment [10], in experiment [11], in experiment [12] and in experiment [13]. Moreover, the compound was classed as inactive in experiment [14], in experiment [15], in [16], in experiment [18], in experiment [20] and in [19]. The concentration at half-maximal activity (AC50) in experiment [4] was 100 µM (active).
Take `Cc1cccc(C(C)(C)C)c1O`: the outcome in [1], in experiment [2], in [3], in experiment [4], in experiment [5] and in [6] was inactive. For the same compound, the outcome in experiment [7], in experiment [8], in experiment [9], in experiment [10], in experiment [11] and in experiment [12] was inactive. Also, the outcome in [13], in experiment [15], in [16], in experiment [17], in experiment [18] and in experiment [20] was inactive. Further, in experiment [19], the compound was classed as inactive.
In the case of `CC1=C(O)C(=O)C(C)O1` (stereo not drawn), the call in experiment [1], in [2], in [3], in experiment [4], in experiment [5] and in experiment [6] was inactive. Further, the call in experiment [7], in experiment [8], in experiment [9], in experiment [10], in experiment [11] and in [12] was inactive. For the same compound, the compound was classed as inactive in experiment [13], in [14], in [15], in [17], in experiment [18] and in experiment [20]. The compound was classed as inactive in experiment [19].
